S aureus QS inh: S. aureus quorum sensing inhibitors, primary screen, RNAIII-GFP reporter, flow cytometry; S. aureus RN6390 RNAIII-GFP reporter, AIP-induced, flow cytometry 3 h; inhibition, % at 2 µM; 24,000 tested, 0.3% active; AID 527, 2006;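 active = share of bacteria positive for the green fluorescent reporter and its mean brightness both inhibited by 50% or more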;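 also: 0% = AIP-stimulated control and 100% = unstimulated bacteria without AIP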
LNCaP diff act: activators of LNCaP prostate cell differentiation, primary screen, flow cytometry side scatter; 4 d; side scatter shift, % at 10 µM; 24,000 tested, 0.56% active; AID 795, 2007;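 active = side scatter shift above 30%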;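 also: androgen-responsive LNCaP prostate cancer cells in charcoal-stripped serum medium; percent of cells past a gate set so DMSO wells show 10% shift; higher shift means more granular cells and more differentiation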
FPRL1 ligand: human FPRL1 ligands by binding competition, primary screen, cell-based, FPR counter-screen, flow cytometry; N-formyl peptide receptor 2 (Homo sapiens), P25090; FPRL1-expressing cells, fluorescent ligand binding inhibition; inhibition, % (concentration not given with the values); 24,000 tested, 0.3% active; AID 441, 2006;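 also: 0% = buffer alone and 100% = receptor blocker peptide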
FPR ligand: human FPR ligands by binding competition, primary screen, cell-based, FPRL1 counter-screen, flow cytometry. fMet-Leu-Phe receptor (Homo sapiens), P21462. FPR-expressing cells, fluorescent ligand binding. inhibition, % (no concentration beside the values). 24,000 tested, 0.74% active;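 also: 0% = buffer wells and 100% = receptor blocker peptide wells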
* = called active by the depositor. The list is not random: actives were taken first. Their share in the collection is about 1.4%. Rule as the data show it, unless noted: active = inhibition above about 30%; inconclusive = no clear call, values can overlap the other calls; inactive = below that.

SMILES	S aureus QS inh	LNCaP diff act	FPRL1 ligand	FPR ligand
Cc1ccc2c(c1)[C@@H]1CN(C)CC[C@@H]1N2C(=O)Nc1cccc(C(F)(F)F)c1	-0.2	55.0*	-1.6	0.5
O=c1c2ccccc2[se]n1-c1ccccc1	-15.0	3.0	4.6	-1.5
CCOc1ccc(C2SCC(=O)Nc3c2c(=O)[nH]n3C2CCCCCC2)cc1 (stereo not given)	-3.0	34.0*	2.7	-3.9
Cc1ccc2c(c1)C1CN(C)CCC1N2C(=O)c1ccc(Br)o1 (stereo not given)	0.3	5.0	-0.7	-0.1

Screening results deposited in PubChem by NMMLSC.
